The test is described as follows: RBBP9 hydrolase inhibition, IC50 by ABPP – biochemical, gel-based ABPP, late-stage follow-up (AID 2254). The following applies: fluorophosphonate probe labeling of RBBP9.

We go through 7 compounds from PubChem BioAssay AID2254 (The Scripps Research Institute Molecular Screening Center, 2010).

The source made the active and inactive calls. No rule for the calls is given here.

`COc1ccc(C(=O)ON=C2C=C(C)C(=O)C(C)=C2)cc1`: the IC50 (commonly the concentration needed to halve the response being measured) is > 100 µM (inactive).
The value for `CC1=CC(=NOC(=O)/C=C/c2ccccc2)C=C(C)C1=O` was > 100 µM (inactive); that for `C/C(=N\OC(=O)C1CCCCC1)c1nccs1` was > 100 µM (inactive); that for `C/C(=N\OC(=O)c1ccccc1)c1nccs1` was > 100 µM (inactive).
Take `C/C(=N\OC(=O)c1ccc(Cl)cc1)c1nccs1`: the IC50 was > 100 µM (inactive).
The same measure for `COc1ccc(C(=O)O/N=C(\C)c2nccs2)cc1`: > 100 µM (inactive).
The value for `C/C(=N\OC(=O)c1ccc(F)cc1)c1nccs1` was > 100 µM (inactive).
